# The full ranking holds about 140,000 sequences; the median of “enrichment ratio after two sorts for PhoP signalling” is about 0, and the highest 2% start at about 11. Many of the other results were omitted from the sample, so the highest values are more common in it than they were.
# B1: PhoQ; a variant is named by its letters at X, in order, P23837 (parent)
# chain: MKKLLRLFFPLSLRVRFLLATAAVVLVLSLAYGMVALIGYSVSFDKTTFRLLRGESNLFYTLAKWENNKLHVELPENIDKQSPTMTLIYDENGQLLWAQRDVPWLMKMIQPDWLKSNGFHEIEADVNDTSLLLSGDHSIQQQLQEVREDDDDAEMTHSVAVNVYPATSRMPKLTIVVVDTIPVELKSSYMVWSWFIYVLSANLLLVIPLLWVAAWWSLRPIEALAKEVRELEEHNRELLNPATTRELTSLVRNLNRLLKSERERYDKYRTTLTDLTHSLKTPLXXLQXXLRSLRSEKMSVSDAEPVMLEQISRISQQIGYYLHRASMRGGTLLSRELHPVAPLLDNLTSALNKVYQRKGVNISLDISPEISFVGEQNDFVEVMGNVLDNACKYCLEFVEISARQTDEHLYIVVEDDGPGIPLSKREVIFDRGQRVDTLRPGQGVGLAVAREITEQYEGKIVAGESMLGGARMEVIFGRQHSAPKDE
# Variants of: B1
# Test: enrichment ratio after two sorts for PhoP signalling (ratio (wild type AVST 3.29)); higher = more functional
# Settings: with PhoP (E. coli)
row,Variant,enrichment ratio
1,MADQ,≤ 0.25
2,VHFE,≤ 0.25
3,ESLL,0.525
4,ELNQ,≤ 0.25
5,YNNL,≤ 0.25
6,TNML,1.41
7,MNML,24.9
8,GNML,12.2
9,LNML,2.48
10,YNSK,≤ 0.25
11,VGML,8.33
12,GIML,8.24
13,MNMI,4
14,GQML,7.95
15,GGML,15.7
16,YNML,13.9
17,SKFF,≤ 0.25
18,ALTN,7.81
19,SRAG,≤ 0.25
20,IRNN,≤ 0.25
21,KMTD,≤ 0.25
22,DIIE,≤ 0.25
23,HEPC,≤ 0.25

row,Variant,enrichment ratio
1,YNTI,≤ 0.25
2,GRQY,≤ 0.25
3,HGML,21.6
4,VNSK,≤ 0.25
5,VNNL,≤ 0.25
6,MVPL,≤ 0.25
7,RGML,≤ 0.25
8,MVML,11.9
9,TGML,12.2
10,HFML,≤ 0.25
11,MVCL,4.31
12,NGML,≤ 0.25
13,VNML,14.6
14,HIML,≤ 0.25
15,YQHI,≤ 0.25
16,FWLA,≤ 0.25
17,TCLH,1.39
18,SHYK,≤ 0.25
19,DMSQ,≤ 0.25
20,IDIQ,≤ 0.25
21,RRTP,≤ 0.25
22,MAIN,≤ 0.25
23,GTWQ,≤ 0.25

row,Variant,enrichment ratio
1,EFQI,≤ 0.25
2,GCML,3.33
3,PVML,≤ 0.25
4,GVML,13.4
5,GYML,≤ 0.25
6,FGML,22.9
7,FGDL,≤ 0.25
8,GTML,12.6
9,QGML,6.23
10,PWML,≤ 0.25
11,SCGR,≤ 0.25
12,GTVR,≤ 0.25
13,SFSS,≤ 0.25
14,VDHN,≤ 0.25
15,ILLE,≤ 0.25
16,DHMC,≤ 0.25
17,FYNT,≤ 0.25
18,ANLF,10.7
19,KIQT,≤ 0.25
20,ISLD,≤ 0.25
21,ETRK,≤ 0.25
22,VRAM,≤ 0.25
23,NGAM,≤ 0.25

row,Variant,enrichment ratio
1,QGAM,13
2,SHAM,8.88
3,TRAM,15.1
4,RGAM,≤ 0.25
5,SRAM,≤ 0.25
6,QGWM,9.7
7,THAM,18.6
8,FFAM,≤ 0.25
9,TGAM,13
10,NHAM,≤ 0.25
11,EKVL,≤ 0.25
12,YQEF,≤ 0.25
13,KAPT,≤ 0.25
14,IGGQ,≤ 0.25
15,TDAM,17.8
16,TFGM,1.64
17,GGAM,18.2
18,TFTM,3.86
19,NIAM,≤ 0.25
20,KDAM,≤ 0.25
21,LTAM,≤ 0.25
22,TFAM,18.6
23,YHAM,≤ 0.25
